Measured values reported in paper PMC11006913.

Each sequence was assayed against HOXC9 (Homo sapiens, UniProt P31274 178-260, K195R) (assay: PBM; 200 nM protein, PBS). Conditions: dsDNA, one strand shown.
Chain of HOXC9 (Homo sapiens, UniProt P31274 178-260, K195R) (P31274 178-260 K195R): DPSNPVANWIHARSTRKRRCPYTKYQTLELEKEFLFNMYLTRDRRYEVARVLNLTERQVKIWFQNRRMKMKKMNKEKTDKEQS

Row | Sequence | binding signal
1 | ATTTAACA | 11.6 upbm affinity estimate (log intensity, higher = more binding, comparable within an allelic series)
2 | ATCTACTA | 11 upbm affinity estimate (log intensity, higher = more binding, comparable within an allelic series)
3 | ATAGTCAA | 10.7 upbm affinity estimate (log intensity, higher = more binding, comparable within an allelic series)
4 | CACTAATA | 11.3 upbm affinity estimate (log intensity, higher = more binding, comparable within an allelic series)
5 | ATTGTATG | 11.1 upbm affinity estimate (log intensity, higher = more binding, comparable within an allelic series)
6 | CCTCCAGG | 9.43 upbm affinity estimate (log intensity, higher = more binding, comparable within an allelic series)
7 | CGGTGCCA | 9.43 upbm affinity estimate (log intensity, higher = more binding, comparable within an allelic series)
8 | AGTATTAT | 11.6 upbm affinity estimate (log intensity, higher = more binding, comparable within an allelic series)
9 | CGTTAAAG | 11.3 upbm affinity estimate (log intensity, higher = more binding, comparable within an allelic series)
10 | ATCTTTAA | 11.4 upbm affinity estimate (log intensity, higher = more binding, comparable within an allelic series)
11 | ATGAACTA | 10.9 upbm affinity estimate (log intensity, higher = more binding, comparable within an allelic series)
12 | CCGTTATA | 11.3 upbm affinity estimate (log intensity, higher = more binding, comparable within an allelic series)
13 | ATAATAAC | 12 upbm affinity estimate (log intensity, higher = more binding, comparable within an allelic series)
14 | ATATTGCA | 11.2 upbm affinity estimate (log intensity, higher = more binding, comparable within an allelic series)
15 | GAGAGCTC | 9.48 upbm affinity estimate (log intensity, higher = more binding, comparable within an allelic series)
16 | ACTAAATA | 11.6 upbm affinity estimate (log intensity, higher = more binding, comparable within an allelic series)
17 | CTGTTATA | 11.5 upbm affinity estimate (log intensity, higher = more binding, comparable within an allelic series)
18 | TTATACAA | 11.1 upbm affinity estimate (log intensity, higher = more binding, comparable within an allelic series)
19 | CGGGAGCC | 9.62 upbm affinity estimate (log intensity, higher = more binding, comparable within an allelic series)
20 | AGGACGTG | 9.73 upbm affinity estimate (log intensity, higher = more binding, comparable within an allelic series)

Row | Sequence | binding signal
21 | GGGCCCCC | 9.38 upbm affinity estimate (log intensity, higher = more binding, comparable within an allelic series)
22 | ATGTTAAC | 11.1 upbm affinity estimate (log intensity, higher = more binding, comparable within an allelic series)
23 | CGTAAAGA | 11.1 upbm affinity estimate (log intensity, higher = more binding, comparable within an allelic series)
24 | CCTCTGGA | 9.66 upbm affinity estimate (log intensity, higher = more binding, comparable within an allelic series)
25 | CCCCAGGG | 9.62 upbm affinity estimate (log intensity, higher = more binding, comparable within an allelic series)
26 | CTGGACGC | 9.6 upbm affinity estimate (log intensity, higher = more binding, comparable within an allelic series)
27 | AGACCAGG | 9.63 upbm affinity estimate (log intensity, higher = more binding, comparable within an allelic series)
28 | AGGCTCCC | 9.39 upbm affinity estimate (log intensity, higher = more binding, comparable within an allelic series)
29 | CCTGCACC | 9.28 upbm affinity estimate (log intensity, higher = more binding, comparable within an allelic series)
30 | CCAGCCCG | 9.66 upbm affinity estimate (log intensity, higher = more binding, comparable within an allelic series)
31 | TCCTTCGA | 9.75 upbm affinity estimate (log intensity, higher = more binding, comparable within an allelic series)
32 | TAAGAATA | 10.9 upbm affinity estimate (log intensity, higher = more binding, comparable within an allelic series)
33 | ACGCCATA | 11 upbm affinity estimate (log intensity, higher = more binding, comparable within an allelic series)
34 | AGGGACCC | 9.58 upbm affinity estimate (log intensity, higher = more binding, comparable within an allelic series)
35 | CGCATTTA | 11.1 upbm affinity estimate (log intensity, higher = more binding, comparable within an allelic series)
36 | CTATAGAA | 11.1 upbm affinity estimate (log intensity, higher = more binding, comparable within an allelic series)
37 | CTGCATAA | 11.2 upbm affinity estimate (log intensity, higher = more binding, comparable within an allelic series)
38 | AGCCCGGC | 9.63 upbm affinity estimate (log intensity, higher = more binding, comparable within an allelic series)
39 | CATTTAGA | 11.1 upbm affinity estimate (log intensity, higher = more binding, comparable within an allelic series)
40 | AGTATAAC | 11 upbm affinity estimate (log intensity, higher = more binding, comparable within an allelic series)

These sequences were tested against HOXC9 (Homo sapiens, UniProt P31274 178-260) (assay: PBM; 200 nM protein, PBS). Conditions: dsDNA, one strand shown.
Chain of HOXC9 (Homo sapiens, UniProt P31274 178-260) (P31274 178-260): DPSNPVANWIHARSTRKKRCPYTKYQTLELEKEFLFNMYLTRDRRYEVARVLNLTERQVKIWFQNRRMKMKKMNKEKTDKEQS

Row | Sequence | binding signal
41 | ATTTAACA | 11.6 upbm affinity estimate (log intensity, higher = more binding, comparable within an allelic series)
42 | ATCTACTA | 10.7 upbm affinity estimate (log intensity, higher = more binding, comparable within an allelic series)
43 | ATAGTCAA | 10.7 upbm affinity estimate (log intensity, higher = more binding, comparable within an allelic series)
44 | CACTAATA | 11.4 upbm affinity estimate (log intensity, higher = more binding, comparable within an allelic series)
45 | ATTGTATG | 11 upbm affinity estimate (log intensity, higher = more binding, comparable within an allelic series)
46 | CCTCCAGG | 9.47 upbm affinity estimate (log intensity, higher = more binding, comparable within an allelic series)
47 | CGGTGCCA | 9.52 upbm affinity estimate (log intensity, higher = more binding, comparable within an allelic series)
48 | AGTATTAT | 11.6 upbm affinity estimate (log intensity, higher = more binding, comparable within an allelic series)
49 | CGTTAAAG | 11.4 upbm affinity estimate (log intensity, higher = more binding, comparable within an allelic series)
50 | ATCTTTAA | 11.3 upbm affinity estimate (log intensity, higher = more binding, comparable within an allelic series)
51 | ATGAACTA | 10.9 upbm affinity estimate (log intensity, higher = more binding, comparable within an allelic series)
52 | CCGTTATA | 11.3 upbm affinity estimate (log intensity, higher = more binding, comparable within an allelic series)
53 | ATAATAAC | 12 upbm affinity estimate (log intensity, higher = more binding, comparable within an allelic series)
54 | ATATTGCA | 11.2 upbm affinity estimate (log intensity, higher = more binding, comparable within an allelic series)
55 | GAGAGCTC | 9.56 upbm affinity estimate (log intensity, higher = more binding, comparable within an allelic series)
56 | ACTAAATA | 11.5 upbm affinity estimate (log intensity, higher = more binding, comparable within an allelic series)
57 | CTGTTATA | 11.5 upbm affinity estimate (log intensity, higher = more binding, comparable within an allelic series)
58 | TTATACAA | 11.1 upbm affinity estimate (log intensity, higher = more binding, comparable within an allelic series)
59 | CGGGAGCC | 9.73 upbm affinity estimate (log intensity, higher = more binding, comparable within an allelic series)
60 | AGGACGTG | 9.75 upbm affinity estimate (log intensity, higher = more binding, comparable within an allelic series)

Row | Sequence | binding signal
61 | GGGCCCCC | 9.62 upbm affinity estimate (log intensity, higher = more binding, comparable within an allelic series)
62 | ATGTTAAC | 11.1 upbm affinity estimate (log intensity, higher = more binding, comparable within an allelic series)
63 | CGTAAAGA | 11.2 upbm affinity estimate (log intensity, higher = more binding, comparable within an allelic series)
64 | CCTCTGGA | 9.58 upbm affinity estimate (log intensity, higher = more binding, comparable within an allelic series)
65 | CCCCAGGG | 9.8 upbm affinity estimate (log intensity, higher = more binding, comparable within an allelic series)
66 | CTGGACGC | 9.69 upbm affinity estimate (log intensity, higher = more binding, comparable within an allelic series)
67 | AGACCAGG | 9.68 upbm affinity estimate (log intensity, higher = more binding, comparable within an allelic series)
68 | AGGCTCCC | 9.56 upbm affinity estimate (log intensity, higher = more binding, comparable within an allelic series)
69 | CCTGCACC | 9.29 upbm affinity estimate (log intensity, higher = more binding, comparable within an allelic series)
70 | CCAGCCCG | 9.72 upbm affinity estimate (log intensity, higher = more binding, comparable within an allelic series)
71 | TCCTTCGA | 9.66 upbm affinity estimate (log intensity, higher = more binding, comparable within an allelic series)
72 | TAAGAATA | 10.8 upbm affinity estimate (log intensity, higher = more binding, comparable within an allelic series)
73 | ACGCCATA | 10.9 upbm affinity estimate (log intensity, higher = more binding, comparable within an allelic series)
74 | AGGGACCC | 9.44 upbm affinity estimate (log intensity, higher = more binding, comparable within an allelic series)
75 | CGCATTTA | 11.2 upbm affinity estimate (log intensity, higher = more binding, comparable within an allelic series)
76 | CTATAGAA | 11 upbm affinity estimate (log intensity, higher = more binding, comparable within an allelic series)
77 | CTGCATAA | 11.1 upbm affinity estimate (log intensity, higher = more binding, comparable within an allelic series)
78 | AGCCCGGC | 9.75 upbm affinity estimate (log intensity, higher = more binding, comparable within an allelic series)
79 | CATTTAGA | 11.1 upbm affinity estimate (log intensity, higher = more binding, comparable within an allelic series)
80 | AGTATAAC | 11 upbm affinity estimate (log intensity, higher = more binding, comparable within an allelic series)
